Experimental findings from PubChem BioAssay are described below.

Test [1] in a line: inhibitors of Chlamydomonas gravitaxis, primary screen, whole organism, Chlamydomonas reinhardtii, WT vs cilia-less mutant, absorbance, 96-well (AID 463189).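 Note: 0% = wild type cc124 cells in DMSO and 100% = ciliumless bld1 mutant cells.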 The following applies: OD600 absorbance, 2 days, at 10 µM, stronger effect = higher value.
Test [2] can be described thus: inhibitors of TNFa-induced NFkB p65 translocation, primary screen, imaging, HUVEC, MLSMR starter and 10KST1 sets (AID 438;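 active = inhibition above 20% together with a positive visual image hit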;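 note: compound added about 3h40 before a 20 min TNFalpha stimulation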;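 for inhibition: signal is the nuclear over cytoplasmic p65 intensity ratio per well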). The following applies: HUVEC TNFa-induced p65 nuclear translocation; cell count: measured here: nuclei count (cytotoxicity indicator), at 2.08 µM; inhibition: at 2 µM, stronger effect = higher value, 0% TNFa-plus-vehicle, 100% no-TNFa wells.
The nature of test [3]: inhibitors of E-selectin induction by TNFa, primary screen, imaging, HUVEC, immunofluorescence, MLSMR starter and 10KST1 sets (AID 487;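 active = visually confirmed hit in the image check and inhibition above 20%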;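 for inhibition: signal is fraction of cell area covered by stained E-selectin grains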;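 for nuclei count: 100% = median nuclei count of all wells on the same plate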). The settings on record: HUVEC TNFalpha-induced E-selectin immunofluorescence imaging, at 2 µM; inhibition: stronger effect = higher value; nuclei count: measured here: cell number, toxicity.
The nature of test [4]: DUSP6 inhibitors restoring Erk phosphorylation by chemical complementation, primary imaging in DUSP6-transfected HeLa (AID 609;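 active = compounds giving at least 50% inhibition in the cell-based MKP-3 phosphatase rescue imaging test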;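 for inhibition: phospho-Erk level distribution per well compared with pooled transfected vehicle control wells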). The settings on record: HeLa MKP-3 transfected, phospho-Erk imaging KS statistic, at 10 µM, cells stimulated with TPA for 15 min.
For test [5], the target named is Dual specificity protein phosphatase 6 (Homo sapiens) (UniProt Q16828). Described as above. The following applies: HeLa MKP-3 transfected, phospho-Erk imaging KS statistic; at 10 µM; stronger effect = higher value; cells stimulated with TPA for 15 min.
Sequence of Dual specificity protein phosphatase 6 (Homo sapiens) (Q16828 whole entry, looked up): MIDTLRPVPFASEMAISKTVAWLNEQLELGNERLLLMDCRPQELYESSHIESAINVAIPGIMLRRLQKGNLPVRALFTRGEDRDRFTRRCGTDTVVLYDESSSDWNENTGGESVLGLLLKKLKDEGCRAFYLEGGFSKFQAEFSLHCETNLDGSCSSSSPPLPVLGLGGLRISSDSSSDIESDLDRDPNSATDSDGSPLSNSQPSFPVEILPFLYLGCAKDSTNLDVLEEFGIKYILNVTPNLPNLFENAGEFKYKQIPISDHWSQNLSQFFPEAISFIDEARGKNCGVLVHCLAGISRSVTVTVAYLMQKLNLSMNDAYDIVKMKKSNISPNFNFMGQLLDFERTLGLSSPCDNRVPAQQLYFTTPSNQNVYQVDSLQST
Test [6] concerns the target Voltage-gated potassium channel subunit beta-2 (Rattus norvegicus) (UniProt P62483). Put plainly: KvBeta enzyme negative modulators, primary screen, biochemical, NADPH fluorescence (AID 622;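 active = fluorescence slope higher than the sample average by over 3 SD, cut at about -0.22 in these data, passing the limit was not always enough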;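 note: slope of raw intensity against log time taken from 70 to 1610 s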). The settings on record: recombinant KvBeta, 4-cyanobenzaldehyde reduction, at 10 µM, stronger effect = higher value.
Test [7] has the same target. Put plainly: KvBeta positive modulators, primary screen, biochemical, NADPH fluorescence (AID 623;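 active = NADPH fluorescence slope more negative than the mean of all samples by about 3 SD, 99.7% confidence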;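 note: fluorescence intensity change per second fitted from 20 to 320 s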). The following applies: Recombinant KvBeta, NADPH fluorescence decrease slope, 10 min; at 10 µM; stronger effect = lower value.
Test [8] addresses Alpha-2C adrenergic receptor (Homo sapiens) (UniProt P18825). Put plainly: modulators of alpha2C/GIRK thallium flux, primary screen, cell-based, HEK293 alpha2C/GIRK1/2 (AID 624;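 active = fluorescence slope after compound addition differing from the mean of all screened samples at 99.7% confidence, in either direction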;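 note: slope of fluorescence ratio to pre-addition baseline per second over 15 to 24 s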). The settings on record: thallium flux BTC fluorescence, at 10 µM, actives lie on both sides.
Test [9] is described as follows: inhibitors of Sendai virus-induced IRF3 signaling, primary screen, TLR/RLR signaling modifier project, cell-based, Sendai virus stimulus, luciferase, 10K MLSCN set (AID 602276;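 active = inhibition at or above 50% at 10 µM; inactive = inhibition below 50%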;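 note: firefly luciferase from ISG56 promoter only with Renilla not read in this screen; 0% = Sendai virus plus DMSO and 100% = medium plus DMSO without virus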). The following applies: HEK293 RL24 IRF3 luciferase reporter, at 10 µM, stronger effect = higher value. On the technique in general: Reporter assays use an easily measured gene product as a stand-in for the process of interest.

A short description of test [10]: inhibitors of poly I:C-induced TLR3 signaling, primary screen, cell-based, poly I:C stimulus, luciferase, 10K MLSCN set (AID 602277;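 active = inhibition of the reporter signal at or above 50%; inactive = inhibition below 50%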). The following applies: HEK293-TLR3 RL24 IRF3 luciferase reporter, at 10 µM, stronger effect = higher value.
The nature of test [11]: inhibitors of larval lipid processing in zebrafish, primary screen, whole organism, PED6 fluorescence, gall bladder and intestine (AID 686;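 active = a full or partial loss of lipid-probe fluorescence in the fish gall bladder, intestine or both, judged by eye; inactive = no fluorescence loss, or compound toxic to the fish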;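 note: larvae 5 to 7 days old with five fish per well; signal comes from phospholipase A2 cleavage of quenched PED6 carried via bile; overnight exposure to compound and PED6 before scoring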). The settings on record: Zebrafish larvae PED6 lipid processing, fluorescence scoring; screened at 20 µM (by protocol).
The mark [12] stands for this setting: measured here: cell density z-score.
[13] abbreviates: measured here: nuclear c-Myc green intensity z-score.
Setting [14] is: measured here: nuclear pErk red intensity z-score, stronger effect = higher value.

Active and inactive are the calls of the source.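 Rule for the calls, unless noted: active = inhibition at or above 50% relative to wild type and mutant plate controls; inactive = inhibition below 50%.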

Sequence of Voltage-gated potassium channel subunit beta-2 (Rattus norvegicus) (P62483 whole entry, looked up): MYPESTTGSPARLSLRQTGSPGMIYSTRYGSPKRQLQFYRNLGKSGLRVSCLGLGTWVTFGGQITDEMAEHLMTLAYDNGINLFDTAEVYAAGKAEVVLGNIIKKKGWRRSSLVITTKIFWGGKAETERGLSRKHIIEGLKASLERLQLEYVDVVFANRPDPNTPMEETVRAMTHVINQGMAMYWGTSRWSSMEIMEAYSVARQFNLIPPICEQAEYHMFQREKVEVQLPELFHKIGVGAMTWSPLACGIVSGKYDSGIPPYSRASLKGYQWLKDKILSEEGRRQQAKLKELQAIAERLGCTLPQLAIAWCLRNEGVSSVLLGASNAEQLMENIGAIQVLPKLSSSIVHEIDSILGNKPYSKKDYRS
Sequence of Alpha-2C adrenergic receptor (Homo sapiens) (P18825 whole entry, looked up): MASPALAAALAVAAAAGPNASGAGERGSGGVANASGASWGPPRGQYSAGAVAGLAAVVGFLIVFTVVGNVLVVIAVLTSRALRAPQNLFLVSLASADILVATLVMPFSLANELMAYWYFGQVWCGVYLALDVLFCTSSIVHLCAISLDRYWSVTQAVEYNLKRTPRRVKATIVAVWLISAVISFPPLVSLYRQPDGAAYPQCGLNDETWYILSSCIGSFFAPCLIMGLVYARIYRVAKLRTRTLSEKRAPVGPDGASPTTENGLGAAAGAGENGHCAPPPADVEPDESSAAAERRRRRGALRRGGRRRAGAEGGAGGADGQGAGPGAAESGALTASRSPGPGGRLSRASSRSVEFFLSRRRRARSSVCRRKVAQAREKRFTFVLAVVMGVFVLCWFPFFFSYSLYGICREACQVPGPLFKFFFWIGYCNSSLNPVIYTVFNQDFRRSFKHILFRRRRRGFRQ

One may read the inhibition as the change of the read-out against control, counted positive when it falls. For `CO/N=C(\C(=O)N[C@@H]1C(=O)N2C(C(=O)O)=C(COC(C)=O)CS[C@H]12)c1csc(N)n1` (stereo in doubt), in test [1], the inhibition is 6.36% (inactive).
Same read-out and setting: as for `CCn1cc(C(=O)O)c(=O)c2cc3c(cc21)OCO3`, the figure is 1.71% (inactive).
`C[C@H](Cc1ccccc1)Nc1ncnc2c1ncn2[C@@H]1O[C@H](CO)[C@H](O)C1O` (stereo partly drawn): the inhibition in [1] is 0.221% (inactive).
Same read-out and setting: then `CC(/C=C/c1cccc(Oc2ccc(F)cc2)c1)N(O)C(N)=O` (stereo not drawn), with 4.78% (inactive).
Same read-out and setting: then `N#Cc1c(-c2ccccc2)no[n+]1[O-]`, with -3.89% (inactive).
`CC(C)COC(=O)OCN1C(=O)CN(CCN2CC(=O)N(COC(=O)OCC(C)C)C(=O)C2)CC1=O`: the inhibition in test [1] was 5.88% (inactive).
In the case of `COc1ccc(NC(=O)/C=C/c2ccc(Cl)cc2)cc1`, the inhibition in test [1] was 6.25% (inactive).
Consider `NCCS(=O)(=O)O`, for which, in test [1], the inhibition was 8.8% (inactive).
On to `Clc1cccc(Cl)c1NC1=NCCN1`, for which the inhibition in [1] was 5.28% (inactive).
Take `Oc1ccc(O)cc1`: in [1], the inhibition was 0.661% (inactive).
For `Cc1cnc(C(=O)NCCc2ccc(S(=O)(=O)NC(=O)NC3CCCCC3)cc2)cn1`, the cell count in test [2] turned out to be 609. Further, the inhibition was 0.1% (inactive) in test [2]; -102% (inactive) in test [3]; 12.4% (inactive) in test [5]; 12.9% (inactive) in test [9]; 21.2% (inactive) in test [10]. Besides, in test [3], the nuclei count came out at 134%. The results for the z-score in test [4] (setting [12]), in test [4] (setting [13]) and in [4] (setting [14]) were -0.283, 0.557 and -0.42, respectively. Moreover, the fluorescence slope in [6] was -0.474 (inactive). Further, the NADPH fluorescence slope in [7] is 8e-06 (inactive). Further, the slope in test [8] was 0.0053 (inactive).
`COC1(C2=NCCN2)COc2ccccc2O1` (stereo not drawn): the inhibition in test [1] was 7.5% (inactive).
Consider `COc1ccc(CCNC[C@@H](O)c2ccc(O)cc2)cc1OC`, for which, in test [1], the inhibition was -0.226% (inactive).
For the molecule `CC(C)(C)c1cc(/C=C(\C#N)C(N)=S)cc(C(C)(C)C)c1O`, the inhibition in [1] was 35.4% (inactive).
As for `CCCCCCCCCCCCC/C=C/C(O)C(N)CO` (stereo not drawn), the inhibition in test [1] is -1.48% (inactive).
In the case of `CO/N=C(\C(=O)N[C@@H]1C(=O)N2C(C(=O)O)=C(CSc3nc(=O)c(O)nn3C)CSC12)c1csc(N)n1` (stereo partly drawn), in test [1], the inhibition was 7.64% (inactive).
Consider `Oc1cc(O)c2c(c1)O[C@H](c1ccc(O)c(O)c1)[C@@H](O)C2`, for which the inhibition in test [1] is 2.87% (inactive).
Regarding `O=C(Nc1ccccc1)c1cc([N+](=O)[O-])ccc1Cl`, in test [1], the inhibition was 2.4% (inactive).
On the same count and under the same terms, as for `COc1ccccc1N1CCN(CCN(C(=O)c2ccc(F)cc2)c2ccccn2)CC1`, the figure is 0.605% (inactive); as for `COc1ccc(NC(=O)c2ccc(-c3ccc(-c4noc(C)n4)cc3C)cc2)cc1N1CCN(C)CC1`, 47.6% (inactive); as for `C[C@@]1(C2CCCC2)Cc2cc(OCC(=O)O)c(Cl)c(Cl)c2C1=O`, 5.71% (inactive).
With `CC(=O)[C@]1(O)Cc2c(O)c3c(c(O)c2[C@@H](O[C@H]2C[C@H](N)[C@H](O)[C@H](C)O2)C1)C(=O)c1ccccc1C3=O`, the inhibition in [1] is -16.2% (inactive).
As for `CC(=O)NCCc1ccc(O)c(O)c1`, the inhibition in test [1] is 5.98% (inactive).
In the case of `CCC1(O)CC2CN(CCc3c([nH]c4ccccc34)[C@@](C(=O)OC)(c3cc4c(cc3OC)N(C)C3[C@]45CCN4CC=C[C@@](CC)([C@@H](OC(C)=O)[C@]3(O)C(=O)OC)[C@H]45)C2)C1` (stereo partly drawn), the inhibition in test [1] was 4.61% (inactive).
Regarding `CCCC(=O)NCCc1c2n(c3ccc(OC)cc13)CCCc1ccccc1-2`, in [1], the inhibition was 5.19% (inactive).
Regarding `CCn1cc(C(=O)O)c(=O)c2ccc(C)nc21`, in test [2], the cell count came to 578. Further, the inhibition was -2.8% (inactive) in [2]; -83.2% (inactive) in [3]; 5.42% (inactive) in test [5]; 15.8% (inactive) in test [9]; 40.1% (inactive) in test [10]. In test [3], this molecule showed a nuclei count of 111%. Further, the z-score in test [4] (setting [12]) was 2.22; in test [4] (setting [13]), -0.0952; in test [4] (setting [14]) it was 0.302. For the same molecule, in [6], the fluorescence slope is -0.455 (inactive). Further, the NADPH fluorescence slope in [7] is -3.9e-05 (inactive). For the same molecule, the slope in test [8] is 0.00465 (inactive). Moreover, the molecule was classed as inactive in test [11].
As to `CC(C(=O)O)c1cccc(C(=O)c2ccccc2)c1` (stereo not drawn), the inhibition in test [1] is -4.65% (inactive).
Take `Cc1ccccc1/C=C/C1=NCCN1`: the inhibition in [1] is 3.42% (inactive).
